# Test results published in PubChem BioAssay (NCATS).
# Results filed as inconclusive are left out. A number with no mark means an inactive call. Calls follow the shape of the dose curve; as a rule, active = well fitted cell-killing curve with a large enough effect; inconclusive = small, poorly fitted or top-dose-only effect; inactive = no such curve, though single readings can be large or run the other way. Where a SMILES comes first, the peptide text is derived from it. Bridges are numbered along the chain shown (N, C = ends). [ ]: non-standard residue; d: D form. hArg = N=C(N)NCCCC[C@H](N)C(=O)O; Mpa = O=C(O)CCS
# Test: qHTS of pediatric cancer cell lines to identify multiple opportunities for drug repurposing: Primary screen for SJ-GBM2 cells (AID 1347091)
# Settings: SJ-GBM2 viability, CellTiter-Glo luminescence, 48 h; series mostly up to 46 µM; activity change, negative = cytotoxic: at the top concentration
# Excerpt: Drug repurposing or repositioning has been offered as a strategy for drug development in oncology programs. This approach has special potential for childhood cancers and other rare or orphan diseases, where the expected return on new drug development has been a disincentive to pharmaceuticals.
# In this project we exploit the poly-pharmacology of drugs to discover new indications via phenotypic screening of a panel of 19 well-characterized cell lines derived from solid tumors seen in children and adolescents. The goal is to identify approved drugs with previously unrecognized anticancer properties that has the potential to reveal new mechanisms and biological processes involved in carcinogenesis or drug resistance. We employed a titration-based paradigm (quantitative high-throughput screening or qHTS), where all compounds were tested at multiple concentrations for their effect on cell viability. Concentration-response curves (CRCs) were derived directly from the primary screen, and both potency and efficacy values were used to identify compounds with robust bioactivity profiles. We screened the NIH Chemical Genomics Center (NCGC) Pharmaceutical Collection (NPC) and Mechanism Interrogation Plate (MIPE) small molecule collections of approved and investigational compounds against these cell lines; and measured metabolically active cells after 48 hours of compound treatment as a proxy for cell viability.
# Assay Submitter: Nathalia J. Martinez, National Center for Advancing Translational Sciences, National Institutes of Health, Rockville, MD, USA; email: natalia.martinez@nih.gov
# [1] Shen, M et al. Quantitative high-throughput phenotypic screening of pediatric cancer cell lines identifies multiple opportunities for drug repurposing. Oncotarget 2017 Dec 19;9(4):4758-4772. PMID 29435139.
# The cells were obtained from University of North Carolina (UNC), Pediatric Preclinical Testing Program (PPT), and Coriell Institute (CI).
# qHTS cell viability assay:
# Cells were assayed in growth media at a density of 500-1,000 cells/well. Five microliters of cells were dispensed into 1,536-well, white, solid-bottom, TC-treated plates (Greiner Bio One) using a multidrop dispenser and incubated at 37 degrees C, 5% CO2, under a humidified atmosphere for 5 hours. Twenty-three nanoliters of compounds and controls (neutral control DMSO or positive control bortezomib at final concentration of 2.3 µM) were subsequently transferred by Kalypsys pintool. For primary screens, the MIPE collection was tested at 11-point dilutions (final concentrations range from 0.78 nM to 46 µM) and the NPC collection at 8-point dilutions (final concentrations range from 0.59 nM to 46 µM). Compounds tested in follow-up screens were assayed at 11-point dilutions. Cells were incubated for 48 hours, followed by addition of 3 uL of CellTiter-Glo (Promega). After a 15 min incubation at room temperature, samples were analyzed for luminescence intensity using a ViewLux High-throughput CCD imager equipped with clear filters.
row,SMILES,"activity change, negative = cytotoxic"
1,CN1C(C)(C)CCCC1(C)C,-18.7%
2,Cc1[nH]c(C)c(Cl)c(=O)c1Cl,8.97% [at 16.1 µM]
3,Cc1ccc(S(=O)(=O)NC(=O)NC2CCCCCCC2)cc1,19.8%
4,C[C@@H]1CCC[C@H](C)N1,22.1%
5,CCOC(=O)c1cccnc1,25.9%
6,Cc1c(I)c(=O)n(-c2ccccc2)n1C,8.19%
7,COc1nccnc1NS(=O)(=O)c1ccc(N)cc1,4.52%
8,CC(=O)SC[C@@H](Cc1ccccc1)C(=O)NCC(=O)OCc1ccccc1,9.73%
9,NS(=O)(=O)c1cc(C2(O)NC(=O)c3ccccc32)ccc1Cl (stereo not given),18.2%
10,C[C@]1(Cn2ccnn2)[C@H](C(=O)O)N2C(=O)C[C@H]2S1(=O)=O,22.4%
11,Cn1cc(C(=O)[C@@H]2CCc3nc[nH]c3C2)c2ccccc21,10.1%
12,N[C@@H](Cc1ccc(O)cc1)C(=O)O,12% [at 9.22 µM]
13,NC(=O)[C@@H]1CSSCCC(=O)N[C@@H](CCCCN=C(N)N)C(=O)NCC(=O)N[C@@H](CC(=O)O)C(=O)N[C@@H](Cc2c[nH]c3ccccc23)C(=O)N2CCC[C@H]2C(=O)N1 ([Mpa][hArg]GDWPC-NH2; disulfide 1-7),24.8%
14,NC(=O)NC1NC(=O)NC1=O (stereo not given),19.4%
15,Cc1c(Cn2ccnc2)c2ccccc2n1CCC(=O)O,18.9%
16,CN1CCCN=C1COC(=O)C(O)(c1ccccc1)C1CCCCC1 (stereo not given),6.87%
17,CN[C@@H]1[C@@H](O)[C@@H](O[C@@H]2[C@H](O)[C@H](O[C@H]3OC(CN)=CC[C@H]3N)[C@@H](N)C[C@H]2N)OCC1(C)O (stereo not given in full),30.9%
18,COc1ccc(C(=O)N2CCN(CC(=O)N3CCOCC3)CC2)cc1,23.1%
19,CCN(CC)C(=O)c1cccc(C)c1,19.1%
20,CC(C)CCCC(C)CCCC(C)CCCCC(C)CCCC(C)CCCC(C)C (stereo not given),24.6%

row,SMILES,"activity change, negative = cytotoxic"
1,Cc1cccc(C)c1NC(=O)CC12CCCN1CCC2,14.9%
2,CC(=O)N[C@H]1[C@H]([C@H](O)[C@H](O)CO)OC(C(=O)O)=C[C@@H]1N=C(N)N,4.36%
3,CCCCCCCC(=O)OCC(O)CO (stereo not given),2.33%
4,CN(C(=O)c1c(O)c2ccccc2n(C)c1=O)c1ccccc1,15.5%
5,O=C(O)c1ccccc1C(=O)Nc1ccc(S(=O)(=O)Nc2nccs2)cc1,-5.29%
6,Cc1c(C(=O)NCCO)[n+](=O)c2ccccc2n1[O-],1.21%
7,CCCCOC(=O)c1ccc(N)cc1,-16.7%
8,Cc1cc(-n2nc3ccc(Cl)cc3n2)c(O)c(C(C)(C)C)c1,15.7%
9,O=C(/C=C/c1ccccc1)OCc1ccccc1,15.9%
10,CC[N+](C)(CC)CCOC(=O)C1c2ccccc2Oc2ccccc21,14.5%
11,COC(=O)c1cccnc1,11.4%
12,Cc1c(C)c2c(c(C)c1OC(=O)c1cccnc1)CC[C@@](C)(CCC[C@H](C)CCC[C@H](C)CCCC(C)C)O2,9.79%
13,COc1ccc(-c2cc(=O)c3c(O)cc(O[C@@H]4O[C@H](CO[C@@H]5O[C@@H](C)[C@H](O)[C@@H](O)[C@H]5O)[C@@H](O)[C@H](O)[C@H]4O)cc3o2)cc1O,38%
14,NC(=O)N[C@@H](CCC(=O)O)C(=O)O,18.6%
15,O=C(O)COC(=O)Cc1ccccc1Nc1c(Cl)cccc1Cl,21.8%
16,C[C@@H]1O[C@@H](OC[C@H]2O[C@@H](Oc3c(-c4ccc(O)c(O)c4)oc4cc(O)cc(O)c4c3=O)[C@H](O)[C@@H](O)[C@@H]2O)[C@H](O)[C@H](O)[C@H]1O,36.1%
17,Cc1cc(C)c(NC(=O)CN(CC(=O)O)CC(=O)O)c(C)c1Br,10.3%
18,CC(C)(C)NCC(O)COc1cccc2c1CCC(=O)N2 (stereo not given),14.8%
19,C[N+]1(C)CCCC(OC(=O)C(O)(c2ccccc2)c2ccccc2)C1 (stereo not given),25%
20,Nc1ccncc1N,4.58%
